Source: PubChem BioAssay
GoLoco inh red: qHTS Assay for Inhibitors of RGS12 GoLoco Motif Activity (Red Fluorophore). 230,000 tested, 0.44% active. Guanine nucleotide-binding protein G(i) subunit alpha-1 (Homo sapiens), P63096. AID 880, 2007. Potency, µM (highest dose often 61.6 µM), for inactives: at the highest dose activity, negative = inhibition, most hits filed as inhibitors. Gai1:RGS12 GoLoco peptide FP, rhodamine, 10 min; active means well fitted inhibition curve with a large enough effect, not every such curve was filed as active; inactive means no such curve, though single readings can be large or run the other way; further: potency means the concentration at half of the fitted maximal effect; nearly all actives have a fitted effect of over 30% in size
NPSR antagonist: qHTS Assay for Antagonists of the Neuropeptide S Receptor: cAMP Signal Transduction. CHO-NPSR cells, cAMP TR-FRET, antagonist mode. AID 1461, 2008. 220,000 tested, 1% active. Potency, µM (titrated, usually from 38.3 µM), for the others: at the highest dose activity change, negative = inhibition, actives largely listed as inhibitors; active means well fitted curve in the direction sought with a large enough effect; inconclusive means small, poorly fitted or top-dose-only effect, or another doubt; inactive means no such curve, though single readings can be large; an effect the other way counts as inactive or inconclusive; further: potency means the concentration at half of the fitted maximal effect; nearly all actives have a fitted effect of over 50% in size
FBPA coupling cs: qHTS Assay for Inhibitors of Fructose-1,6-bisphosphate Aldolase from Giardia Lamblia: Coupling assay counterscreen. coupling enzyme system counterscreen, AmpLite Red fluorescence. activity change, negative = inhibition, % at 58.2 µM, hits read low. 290,000 tested, 0.67% active. AID 2472, 2010; in the data active means activity change below about -30%
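Activity here indicates interference with the coupling reaction, not aldolase inhibition. Compounds at 57.5 uM final met coupling enzymes for 10 min at RT; substrate and AmpLite Red detection followed, with a 525/598 nm fluorescence read after 20 min.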
JMJD2E inh: qHTS Assay for Inhibitors of Human Jumonji Domain Containing 2E (JMJD2E); JMJD2E catalytic domain, FDH-coupled NADH fluorescence (FDH is formaldehyde dehydrogenase); Potency, µM (series often up to 57.1 µM), without a hit: top-dose activity change, negative = inhibition, actives largely listed as inhibitors; Lysine-specific demethylase 4E (Homo sapiens), B2RXH2; AID 2147, 2009; 230,000 tested, 1.6% active;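 further: potency means the concentration at half of the fitted maximal effect; 0% = wells with enzyme and -100% = buffer wells without enzyme; nearly all actives have a fitted effect of over 50% in size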
ALDH1A1 block: qHTS Assay for Inhibitors of Aldehyde Dehydrogenase 1 (ALDH1A1); Aldehyde dehydrogenase 1A1 (Homo sapiens), P00352; Purified ALDH1A1, NADH fluorescence, propionaldehyde substrate; Potency, µM (titrated, usually from 75.3 µM), for inactives: at the highest dose activity, negative = inhibition, usual class: inhibitors; 220,000 tested, 7.3% active; AID 1030, 2008;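 further: potency means the concentration at half of the fitted maximal effect; plate controls were no enzyme wells and a reference inhibitor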
Target sequence (P00352 whole entry, looked up): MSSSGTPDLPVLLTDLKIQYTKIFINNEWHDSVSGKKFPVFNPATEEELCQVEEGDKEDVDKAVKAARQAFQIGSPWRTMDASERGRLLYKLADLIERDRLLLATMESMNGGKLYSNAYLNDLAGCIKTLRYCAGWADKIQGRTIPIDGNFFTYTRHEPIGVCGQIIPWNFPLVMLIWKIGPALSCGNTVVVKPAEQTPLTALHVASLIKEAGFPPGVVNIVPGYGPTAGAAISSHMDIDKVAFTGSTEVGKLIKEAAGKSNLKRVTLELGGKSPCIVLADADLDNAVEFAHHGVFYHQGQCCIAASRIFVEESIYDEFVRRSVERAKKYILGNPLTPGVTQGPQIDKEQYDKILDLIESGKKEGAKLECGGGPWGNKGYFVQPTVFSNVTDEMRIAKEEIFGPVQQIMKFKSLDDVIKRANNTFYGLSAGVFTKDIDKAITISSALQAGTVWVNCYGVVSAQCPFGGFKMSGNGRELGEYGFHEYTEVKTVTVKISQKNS
Sfp inh: qHTS Assay for Inhibitors of Bacillus subtilis Sfp phosphopantetheinyl transferase (PPTase); Biochemical Sfp PPTase activity, qHTS; 310,000 tested, 3.5% active; Potency, µM, without a hit: largest response in the series, negative = inhibition, most hits filed as inhibitors; 4'-phosphopantetheinyl transferase ffp (Bacillus subtilis), Q9F4F7; active means well fitted curve in the direction sought with a large enough effect; inconclusive means small, poorly fitted or top-dose-only effect, or another doubt; inactive means no such curve, though single readings can be large; an effect the other way counts as inactive or inconclusive;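 further: the enzyme is Sfp with the accession as filed and its product quenches rhodamine fluorescence; potency means the concentration at half of the fitted maximal effect; 0% = enzyme reaction without inhibitor and -100% = no enzyme wells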
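Step 1, compound plus 15 nM Sfp-PPTase, 15 min, room temperature. Step 2, add rhodamine-CoA (5 uM) and BHQ-2-YbbR (12.5 uM). Step 3, read 525/598 nm fluorescence at 0 and 30 min.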
* hit, by the source's call; ! = not confirmed by another sample; [ ] = remark or other dose. Only some compounds are listed: those with a hit (about 8.5% of all), similar ones and a draw of the others. Unless noted, the call rests on the fitted dose curve; in most records, active means well fitted inhibition curve with a large enough effect (not every such curve was filed as active); inconclusive means small, poorly fitted or top-dose-only effect, or another doubt; inactive means no such curve, though single readings can be large or run the other way. Unless noted, on the % scale 0 is the no-effect control and ±100 the full control effect.

What do the screens show for `CC(=O)c1ccc(N2CCN(C(=O)c3ccc(Br)cc3)CC2)c(F)c1`?
GoLoco inh red: -3%; NPSR antagonist: -30%[46.1 µM]; FBPA coupling cs: 6; JMJD2E inh: 4%; ALDH1A1 block: 10µM*; Sfp inh: 1%

Results for Oc1cc2c(cc1O)C1c3ccc(O)c(O)c3OCC1(O)C2 (stereo not drawn) ?
GoLoco inh red: 7.9µM*; NPSR antagonist: 43%; FBPA coupling cs: -72*!; JMJD2E inh: 0.71µM*; ALDH1A1 block: 11µM*!; Sfp inh: 2.5µM*!

What do the screens show for `C/C(Cl)=C/Cn1c(SCCN2CCOCC2)nc2c1c(=O)[nH]c(=O)n2C`?
GoLoco inh red: -2%; NPSR antagonist: -12%[46.1 µM]; FBPA coupling cs: 0; JMJD2E inh: 3%; ALDH1A1 block: -8%; Sfp inh: 4%

What do the screens show for `COc1ccc(C(=O)OCCN2CCCCC2)cc1`?
GoLoco inh red: 3%; NPSR antagonist: -5%; FBPA coupling cs: 0; JMJD2E inh: 9%; ALDH1A1 block: 4%; Sfp inh: 20%

What do the screens show for `Cc1nnc(SCc2cc(=O)[nH]c(/N=C(\N)Nc3ccccc3)n2)s1`?
GoLoco inh red: -3%; NPSR antagonist: 1%; FBPA coupling cs: 5; JMJD2E inh: 2%; Sfp inh: -13%

What do the screens show for `COC(=O)c1cc(C(=O)Nc2nnc(CC(C)C)s2)cc([N+](=O)[O-])c1`?
GoLoco inh red: -1%; NPSR antagonist: -13%; FBPA coupling cs: 6; JMJD2E inh: -4%; ALDH1A1 block: -13%; Sfp inh: -2%

How did O=C(CCCCCn1c(SCc2ccncc2)nc2ccccc2c1=O)NCc1ccco1 do in these assays?
GoLoco inh red: -2%; NPSR antagonist: -23%[46.1 µM]; FBPA coupling cs: 2; JMJD2E inh: -26%; ALDH1A1 block: 25µM*; Sfp inh: -22%

How did CC1(C)CC(=O)C2=C(C1)NC(SCC(=O)Nc1ccccc1)=C(C#N)C2c1ccco1 (stereo not drawn) do in these assays?
GoLoco inh red: 5%; NPSR antagonist: -19%[46.1 µM]; FBPA coupling cs: 0; JMJD2E inh: -7%; ALDH1A1 block: 13µM*; Sfp inh: 5%

How did CCCCCCCC1=Cc2ccccc2C(C(C(=O)OC)C(=O)OC)N1C(=O)OC (stereo not drawn) do in these assays?
GoLoco inh red: 0%[14.2 µM]; FBPA coupling cs: 0; JMJD2E inh: -4%[11.4 µM]; ALDH1A1 block: 14%[13.5 µM]; Sfp inh: -10%

Results for Cc1cc(C)cc(Cn2ncc(Cl)c(Cl)c2=O)c1 ?
GoLoco inh red: 1%; NPSR antagonist: inconclusive; FBPA coupling cs: 2; JMJD2E inh: -3%; ALDH1A1 block: 28µM*; Sfp inh: 14%

Results for CCOc1ccc(NC(=O)COC(=O)CCCc2c[nH]c3ccccc23)cc1 ?
GoLoco inh red: -8%; NPSR antagonist: -3%[46.1 µM]; FBPA coupling cs: 1; JMJD2E inh: -12%; ALDH1A1 block: 16µM*; Sfp inh: 0%

Results for CCOC(=O)N1CCN(C(=O)CN(C)S(=O)(=O)c2ccc(Cl)cc2)CC1 ?
FBPA coupling cs: 0; Sfp inh: 19%

How did CC(=O)C1=C(O)C(=O)N(CCCn2ccnc2)C1c1ccc(C)cc1 (stereo not drawn) do in these assays?
GoLoco inh red: -19%; NPSR antagonist: 0%[46.1 µM]; FBPA coupling cs: 4; JMJD2E inh: inconclusive; ALDH1A1 block: -10%; Sfp inh: 0%

Results for CCc1ccc(S(=O)(=O)Nc2cc(SCC(=O)O)c(O)c3ccccc23)cc1 ?
GoLoco inh red: 8%; NPSR antagonist: -12%; FBPA coupling cs: -42*; JMJD2E inh: inconclusive; ALDH1A1 block: 14µM*; Sfp inh: 4µM*

How did CSc1nc2c(c(=O)[nH]c(=O)n2C)n1C/C=C(\C)Cl do in these assays?
GoLoco inh red: 1%; NPSR antagonist: -8%[46.1 µM]; FBPA coupling cs: 1; JMJD2E inh: 5%; ALDH1A1 block: 25µM*; Sfp inh: -21%

What do the screens show for `O=c1[nH]c2cc3c(cc2cc1CN(CCc1ccccc1)Cc1nnnn1CC1CCCO1)OCO3` (stereo not drawn)?
GoLoco inh red: 16%; NPSR antagonist: -3%[46.1 µM]; FBPA coupling cs: -18; JMJD2E inh: inconclusive; ALDH1A1 block: inconclusive; Sfp inh: 56µM*

Results for COCCSc1ccccc1C(=O)N1CCOCC1 ?
GoLoco inh red: -24%; NPSR antagonist: -17%[46.1 µM]; FBPA coupling cs: -1; JMJD2E inh: -3%; ALDH1A1 block: -15%; Sfp inh: 79µM*

What do the screens show for `COc1ccc(CNC(=O)c2ccc(CS(=O)(=O)Cc3ccccc3F)o2)cc1`?
GoLoco inh red: 4%; NPSR antagonist: 10%; FBPA coupling cs: 1; JMJD2E inh: 1%; ALDH1A1 block: inconclusive; Sfp inh: 16%

How did Cc1ccc(-c2csc(/C(C#N)=C(\O)CCl)n2)cc1 do in these assays?
GoLoco inh red: 16%; NPSR antagonist: -51%; FBPA coupling cs: 7; JMJD2E inh: 2%; ALDH1A1 block: inconclusive; Sfp inh: 4%

Results for O=C(c1ccc2c(c1)OCO2)N1CCc2ccccc2C1 ?
GoLoco inh red: 1%; NPSR antagonist: -7%[46.1 µM]; FBPA coupling cs: 1; JMJD2E inh: -6%; ALDH1A1 block: inconclusive; Sfp inh: 6%

Results for Cc1sc2ncn(CC(=O)N3CCN(c4ccc(F)cc4)CC3)c(=O)c2c1S(=O)(=O)N1CCOCC1 ?
FBPA coupling cs: 0; Sfp inh: 9%

What do the screens show for `Cc1cc(C(=O)COc2cc(F)ccc2[N+](=O)[O-])c(C)n1C1CC1`?
GoLoco inh red: 11%; NPSR antagonist: -15%; FBPA coupling cs: -3; JMJD2E inh: -5%; ALDH1A1 block: -15%; Sfp inh: 4%

How did O=[N+]([O-])c1cccc(C(=S)N2CCN(c3ccccc3)CC2)c1 do in these assays?
GoLoco inh red: -25%; NPSR antagonist: 4%; FBPA coupling cs: 2; JMJD2E inh: -21%; ALDH1A1 block: 16µM*; Sfp inh: 32µM*

How did CCc1noc(C)c1C(=O)N1CCCC(C(=O)c2ccc(OC)c(F)c2)C1 (stereo not drawn) do in these assays?
GoLoco inh red: -23%; NPSR antagonist: -3%; FBPA coupling cs: 0; JMJD2E inh: -1%; ALDH1A1 block: 7.1µM*; Sfp inh: 9%

How did Cc1csc(NC(=O)C2CCCC2)n1 do in these assays?
GoLoco inh red: -3%; NPSR antagonist: 0%[46.1 µM]; FBPA coupling cs: 0; JMJD2E inh: -2%; ALDH1A1 block: -5%; Sfp inh: 79µM*

Results for COc1ccc(Cl)cc1NC(=S)N(CCCN1CCOCC1)Cc1cn(C)c2ccccc12 ?
GoLoco inh red: 10%; NPSR antagonist: -30%; FBPA coupling cs: -5; JMJD2E inh: -13%; ALDH1A1 block: -14%; Sfp inh: 13µM*
